Reference: the supplement of paper PMC12669032
Unmarked numbers belong to inactive results.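 How the source made its calls: active = AUC reduced over 20% with Padj below 0.05 in at least 2 of 3 replicates; inactive = otherwise.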

Experiments:
Assay in all cases: growth AUC relative to DMSO control (median of replicates) (fraction); higher = more growth (less inhibition), active = hit call of the paper
Conditions in all cases: 20 µM; 24 h
[1] = tested on: Coprococcus comes
How it was run: (§1)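 Gut bacterial monocultures in mGAM were treated with 20 µM compound (1% DMSO) and grown anaerobically at 37 °C in round-bottom 96-well plates from OD600 0.05. OD600 was read hourly for 24 h, with the minimum OD set to 0. Area under the growth curve was normalised to the plate median of solvent-only wells, or to row and column medians on the industrial chemical plate. Each value is the median of three biological replicates, each grown on a separate day.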

[2] = tested on: Escherichia coli ED1a
How it was run: as §1

[3] = tested on: Escherichia coli IAI1
How it was run: as §1

[4] = tested on: Eubacterium rectale
How it was run: as §1

[5] = tested on: Fusobacterium nucleatum subsp. animalis
How it was run: as §1

[6] = tested on: Lactobacillus gasseri
How it was run: as §1

[7] = tested on: Lactobacillus paracasei
How it was run: as §1

[8] = tested on: Odoribacter splanchnicus
How it was run: as §1

[9] = tested on: Parabacteroides distasonis
How it was run: as §1

[10] = tested on: Parabacteroides merdae
How it was run: as §1

[11] = tested on: Roseburia intestinalis
How it was run: as §1

[12] = tested on: Streptococcus salivarius
How it was run: as §1

Row | Compound | growth AUC [1] | growth AUC [2] | growth AUC [3] | growth AUC [4] | growth AUC [5] | growth AUC [6] | growth AUC [7] | growth AUC [8] | growth AUC [9] | growth AUC [10] | growth AUC [11] | growth AUC [12]
1 | CC1=C(c2ccccc2)C(=O)N(C(C)(C)c2cc(Cl)cc(Cl)c2)CO1 | 0.972 | 1.01 | 0.987 | 0.982 | 0.935 | 1.01 | 1.04 | 0.972 | 0.732 (active) | 0.811 | 1.03 | 0.979
2 | COc1nc(C)nc(NC(=O)NS(=O)(=O)c2ccccc2OCCCl)n1 | 1.02 | 0.948 | 1 | 0.987 | 0.953 | 0.933 | 0.982 | 1 | 0.98 | 0.97 | 1 | 0.992
3 | CCOC(=O)Nc1cccc(OC(=O)Nc2cccc(C)c2)c1 | 0.963 | 0.94 | 0.953 | 1.01 | 0.974 | 0.896 | 1.01 | 1.08 | 0.913 | 0.932 | 0.912 | 0.971
4 | COc1nc(NC(=O)NS(=O)(=O)c2ccccc2C(F)(F)F)nc(C(F)(F)F)n1 | 1.01 | 0.99 | 1 | 0.979 | 0.988 | 0.899 | 0.986 | 1.06 | 0.996 | 0.964 | 0.993 | 1.02
5 | CC(C)NS(=O)(=O)NC(=O)c1cc(-n2c(=O)cc(C(F)(F)F)[nH]c2=O)c(F)cc1Cl | 0.998 | 1.02 | 1.03 | 1.01 | 1.03 | 0.974 | 0.991 | 0.977 | 1.05 | 0.983 | 1 | 1
6 | COc1cc(OC)nc(NC(=O)NS(=O)(=O)c2c(-c3nnn(C)n3)cnn2C)n1 | 1.01 | 1.01 | 0.988 | 1.1 | 1.02 | 0.873 | 1.04 | 1.03 | 0.845 | 1.03 | 0.948 | 0.953
7 | S=C([S-])NCCNC(=S)[S-].S=C([S-])NCCNC(=S)[S-].[Mn+2].[Zn+2] | 0.99 | 0.996 | 1.03 | 1.22 | 1.06 | 1.03 | 1.08 | 0.967 | 1.01 | 1.01 | 0.999 | 1.03
8 | CCCCOCCOCCOCc1cc2c(cc1CCC)OCO2 | 1.06 | 1.03 | 1 | 0.84 | 0.992 | 1.03 | 1.01 | 1.07 | 0.529 (active) | 0.924 | 1 | 1.03
9 | CC1=C(C(=O)Nc2ccccc2)CCCO1 | 1.01 | 0.992 | 0.981 | 0.974 | 0.969 | 0.952 | 1.03 | 1.05 | 0.974 | 1.01 | 0.996 | 1.03
10 | CCCCOC(=O)C(C)Oc1ccc(Oc2ccc(C(F)(F)F)cn2)cc1 (centres undefined) | 0.987 | 1.02 | 1.01 | 1.09 | 0.997 | 0.914 | 0.985 | 1.02 | 0.768 | 0.961 | 0.932 | 0.974
11 | c1ccc2cc3ccccc3cc2c1 | 0.927 | 0.987 | 0.967 | 1.27 | 1.01 | 0.914 | 0.923 | 0.999 | 0.758 | 0.958 | 0.933 | 0.919
12 | ClC=C(c1ccc(Cl)cc1)c1ccc(Cl)cc1 | 0.942 | 0.99 | 0.977 | 0.977 | 0.98 | 0.915 | 0.946 | 1.07 | 0.977 | 0.948 | 0.932 | 0.928
13 | FC(F)(F)c1cccc(C(c2ccccc2)(c2ccccc2)n2cncn2)c1 | 0.713 | 0.975 | 0.959 | 0.646 (active) | 0.899 | 0.851 | 1.11 | 1.03 | 0.842 | 0.619 (active) | 0.911 | 0.94
14 | CCOC(=O)c1cnn(C)c1S(=O)(=O)NC(=O)Nc1nc(OC)cc(OC)n1 | 0.991 | 1.02 | 1.01 | 1.08 | 1.09 | 1.1 | 1.02 | 0.759 | 1.03 | 1.02 | 1.08 | 1.01
15 | CCOC(=O)C1=NN(c2ccc(Cl)cc2Cl)C(C)(C(=O)OCC)C1 (centres undefined) | 0.97 | 0.993 | 0.989 | 0.903 | 0.985 | 1.06 | 0.883 | 1.04 | 0.918 | 0.928 | 0.952 | 0.994
16 | COCC(=O)N(c1c(C)cccc1C)C(C)C(=O)O (centres undefined) | 1.01 | 1 | 1.01 | 1.09 | 1.15 | 1.04 | 1.02 | 1.01 | 1.01 | 1.05 | 1.01 | 1.01
17 | CC(C)(c1ccc(O)cc1)c1ccc(O)cc1 | 1.01 | 0.994 | 0.989 | 1.04 | 1.1 | 1 | 1.04 | 1.07 | 1.38 | 1.07 | 1.06 | 1.01
18 | CC1(C)C(C(=O)OC(C#N)c2cccc(Oc3ccccc3)c2)C1C(Br)C(Br)(Br)Br (centres undefined) | 0.99 | 1.02 | 1.01 | 0.996 | 1.05 | 1.04 | 1.12 | 1.06 | 0.998 | 1 | 0.932 | 0.972
19 | NC(Cn1cncn1)C(=O)O (centres undefined) | 1.01 | 0.966 | 0.976 | 0.93 | 0.94 | 0.999 | 0.977 | 0.967 | 1.05 | 1.01 | 1 | 0.998
20 | COc1cc(OC)nc(NC(=O)NS(=O)(=O)N(C)S(C)(=O)=O)n1 | 1 | 1.02 | 1.01 | 1.04 | 1.01 | 1.06 | 1.04 | 1.06 | 1.01 | 0.983 | 0.99 | 1.02
21 | COC(=O)C(C)Oc1ccc(Oc2ncc(C(F)(F)F)cc2Cl)cc1 (centres undefined) | 1.02 | 0.972 | 0.987 | 1.05 | 0.954 | 0.84 | 0.995 | 1.03 | 0.834 | 0.963 | 1.01 | 0.954
22 | Cc1cccc(C)c1N(C(=O)CCl)C1CCOC1=O (centres undefined) | 0.889 | 0.963 | 1.01 | 1.09 | 1.02 | 0.953 | 1.01 | 0.408 | 0.99 | 0.981 | 1.08 | 0.86
